Only some compounds are listed: those with a hit (about 2.4% of all), similar ones and a draw of the others.
WRN inhibitor: qHTS for Inhibitors of WRN Helicase; Bifunctional 3'-5' exonuclease/ATP-dependent helicase WRN (Homo sapiens), Q14191; WRN helicase unwinding, fluorescent forked duplex, kinetic; Potency, µM (highest dose often 114 µM), for the others: top-dose activity change, negative = inhibition, actives largely listed as inhibitors; actives 0.46% (n = 360,000); also: % is scaled to controls: 0 for no effect and ±100 for the full control effect; nearly all actives have a fitted effect of over 55% in size
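Fluorescence dequenching readout, ex 525 nm/em 598 nm, kinetic mode: forked duplex DNA (100 nM final) with adjacent fluorophore and quencher unwound by WRN (20 nM final) with 2 mM ATP. Compound preincubation 15 min, room temperature.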
POLK inh: qHTS for Inhibitors of Polymerase Kappa. DNA polymerase kappa (Homo sapiens), Q9UBT6. purified Pol kappa, fluorescent DNA synthesis assay, 10 min. Potency, µM (highest dose often 107 µM), inactives show top-dose activity, negative = inhibition, most hits filed as inhibitors. actives 0.53% (n = 400,000). AID 588579, 2011; also: % is scaled to controls: 0 for no effect and ±100 for the full control effect
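Fluorescent qHTS in 1536-well format: enzyme (10 nM) and compound sat 15 min at room temperature before 50 nM substrate (final) was added. Signal taken at 0 and 10 min; no-enzyme buffer wells were negative controls.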
Pol beta inh: qHTS Assay for Inhibitors of DNA Polymerase Beta | P06746 | Pol beta primer extension/strand displacement, fluorescence kinetic | Potency, µM (top dose mostly 114 µM), for inactives: at the highest dose activity change, negative = inhibition, hits mostly inhibitors | actives 1.3% (n = 340,000); also: % is scaled to controls: 0 for no effect and ±100 for the full control effect
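Preincubation: enzyme (10 nM) with compound, 15 min, RT. Reaction: substrate added to 50 nM final. Reads: 0 and 10 min. Analysis: normalized, Hill fit.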
Pol eta inh: qHTS for Inhibitors of Polymerase Eta; DNA polymerase eta (Homo sapiens), Q9Y253; recombinant Pol eta, fluorescent DNA replication assay; Potency, µM (series often up to 114 µM), inactives show at the top dose activity change, negative = inhibition, usual class: inhibitors; actives 1.2% (n = 390,000); AID 588591, 2011; also: % is scaled to controls: 0 for no effect and ±100 for the full control effect
Target sequence (Q9Y253 whole entry, looked up): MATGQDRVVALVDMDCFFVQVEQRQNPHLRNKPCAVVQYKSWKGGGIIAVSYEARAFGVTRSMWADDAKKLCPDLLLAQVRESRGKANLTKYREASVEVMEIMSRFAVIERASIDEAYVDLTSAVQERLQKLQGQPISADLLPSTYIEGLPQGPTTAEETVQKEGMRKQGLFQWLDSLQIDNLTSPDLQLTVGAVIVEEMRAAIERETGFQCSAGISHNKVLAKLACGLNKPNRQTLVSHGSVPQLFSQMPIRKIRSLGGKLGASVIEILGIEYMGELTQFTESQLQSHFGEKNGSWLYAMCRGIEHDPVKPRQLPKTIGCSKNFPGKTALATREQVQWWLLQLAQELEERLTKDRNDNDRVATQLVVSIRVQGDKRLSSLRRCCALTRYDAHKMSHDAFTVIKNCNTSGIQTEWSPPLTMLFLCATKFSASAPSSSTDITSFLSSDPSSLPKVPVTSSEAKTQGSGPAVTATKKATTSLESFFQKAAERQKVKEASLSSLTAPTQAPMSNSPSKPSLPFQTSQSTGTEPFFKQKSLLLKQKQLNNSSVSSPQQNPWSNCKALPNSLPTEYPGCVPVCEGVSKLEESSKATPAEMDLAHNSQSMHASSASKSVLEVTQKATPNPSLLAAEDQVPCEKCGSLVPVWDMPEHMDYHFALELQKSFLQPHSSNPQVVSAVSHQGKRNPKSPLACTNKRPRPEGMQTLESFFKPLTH
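Fluorescent replication assay: 50 nM final substrate added after a 15 min room-temperature compound preincubation with 10 nM enzyme. Signal taken at 0 min and again at 10 min.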
FEN1 inhibitor: qHTS Assay for the Inhibitors of Human Flap endonuclease 1 (FEN1). P39748. Recombinant FEN1 flap cleavage, fluorescence, 15 min. Potency, µM (titrated, usually from 114 µM), without a hit: top-dose activity change, negative = inhibition, most hits filed as inhibitors. actives 0.35% (n = 390,000). AID 588795, 2011; also: % is scaled to controls: 0 for no effect and ±100 for the full control effect; nearly all actives have a fitted effect of over 65% in size
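Quantitative HTS format: each compound was titrated, incubated with 10 nM nuclease for 15 min at room temperature, then challenged with flap substrate at 50 nM final. Signal change over 15 min gave concentration–effect curves.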
Pol iota inh: qHTS for Inhibitors of Polymerase Iota; DNA polymerase iota (Homo sapiens), Q9UNA4; Pol iota fluorescent replication assay, 10 min; Potency, µM (top dose mostly 115 µM), without a hit: at the top dose activity, negative = inhibition, most hits filed as inhibitors; actives 1% (n = 390,000)
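Fluorescent replication assay read twice, at 0 min and 10 min after adding 50 nM (final) substrate. Enzyme (10 nM) and compounds were first incubated 15 min at room temperature; enzyme-free buffer wells were negative controls.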
An asterisk follows results filed as active; ? = inconclusive; / = not tested or not shown; [ ] = remark or other dose. Calls follow the shape of the dose curve; as a rule, active = well fitted curve in the direction sought with a large enough effect; inconclusive = small, poorly fitted or top-dose-only effect, or another doubt; inactive = no such curve, though single readings can be large; an effect the other way counts as inactive or inconclusive. Potency is read from the fitted curve at half-maximal effect.

SMILES	WRN inhibitor	POLK inh	Pol beta inh	Pol eta inh	FEN1 inhibitor	Pol iota inh
O=C(CNC(=O)c1ccc2c(c1)OCO2)N/N=C/c1cc(Br)ccc1O	-14%	-13%	45µM*	-6%	-5%	-18%
O=C(CSc1nnc(-c2cccc(S(=O)(=O)N3CCCC3)c2)n1-c1ccccc1)Nc1cccc(C(=O)O)c1	-7%	2%	-30%	3%	-17%	?
O=C(OCC1OC(n2ncc(=O)[nH]c2=O)C(OC(=O)c2ccccc2)C1OC(=O)c1ccccc1)c1ccccc1 (configuration not stated)	-9%	?	?	89µM*	-19%	?
CCc1c(C)[nH]n(-c2ccc(Oc3ccccc3)c(S(=O)(=O)O)c2)c1=O	?	35µM*	25µM*	11µM*	?	18µM*
C/C(=N\NC(=O)c1cccc([N+](=O)[O-])c1)c1ccco1	2%	-8%	20%	-17%	8%	?
COc1ccccc1N1CCN(C(=O)c2ccc3nc(-c4ccco4)c(-c4ccco4)nc3c2)CC1	-19%	-28%	28µM*	-17%	-20%	?
O=C1C(c2[nH]c3ccc(S(=O)(=O)O)cc3c2O)=Nc2ccc(S(=O)(=O)O)cc21	/	?	/	/	?	25µM*
CC[C@H](C)[C@H](NC(=O)[C@H](CCC(=O)O)NC(=O)[C@H](CO)NC(=O)[C@@H](NC(=O)[C@H](C)N)C(C)C)C(=O)N[C@@H](CCC(N)=O)C(=O)N[C@@H](CC(C)C)C(=O)N[C@@H](CCSC)C(=O)N[C@@H](Cc1cnc[nH]1)C(=O)N[C@@H](CC(N)=O)C(=O)N[C@@H](CC(C)C)C(=O)NCC(=O)N[C@@H](CCCCN)C(=O)N[C@@H](Cc1cnc[nH]1)C(=O)N[C@@H](CC(C)C)C(=O)N[C@@H](C)C(=O)N[C@@H](CO)C(=O)N[C@H](C(=O)N[C@@H](CCC(=O)O)C(=O)N[C@@H](CCCNC(=N)N)C(=O)N[C@@H](CCSC)C(=O)N[C@@H](CCC(N)=O)C(=O)N[C@@H](Cc1c[nH]c2ccccc12)C(=O)N[C@@H](CC(C)C)C(=O)N[C@@H](CCCNC(=N)N)C(=O)N[C@@H](CCCCN)C(=O)N[C@@H](CCCCN)C(=O)N[C@@H](CC(C)C)C(=O)N[C@@H](CCC(N)=O)C(=O)N[C@@H](CC(=O)O)C(=O)N[C@H](C(=O)N[C@@H](Cc1cnc[nH]1)C(=O)N[C@@H](CC(N)=O)C(=O)N[C@@H](Cc1ccccc1)C(=O)O)C(C)C)C(C)C	/	-16%[12 µM]	/	/	/	/
O=C(C[n+]1cc(Br)cc(Br)c1)c1ccc2c(c1)CCCC2	/	-18%	/	/	-8%	20%
Oc1cccc(C=Nc2cccc3ccccc23)c1O	0%[11.6 µM]	35µM*	8.9µM*	-16%	?	11µM*
CCn1c2ccccc2c2cc(/C=N/n3c(-c4cc(C)[nH]n4)n[nH]c3=S)ccc21	-12%[11.6 µM]	-17%	50µM*	?	?	?
CCc1cccc(NC(=O)CCc2nc3sc4c(c3c(=O)[nH]2)CCCC4)c1	-10%[11.6 µM]	?	/	32µM*	3%	18µM*
COC(=O)c1cc(O)cc(OC)c1C(=O)c1c(O)cc(C)cc1O	-6%[11.6 µM]	?	?	35µM*	-3%	71µM*
COc1ccccc1NC(=O)Cn1c(=O)n(-c2cccc(C)c2)c(=O)c2c1c1cc(C)ccc1n2C	/	-12%[60.1 µM]	-1%	-19%	1%	16%
O[C@@H]1[C@@H]2c3cc4c(cc3CN3CCC(=C[C@@H]1O)[C@H]23)OCO4	/	-7%[12 µM]	/	/	/	/
COC(=O)c1ccccc1NC(=O)c1ccc2nc(Cc3ccccc3)oc2c1	/	-10%[60.1 µM]	?	2%	-14%	30%
CCOc1ccc2nc(Cl)c(C3CC(c4ccc(C)cc4)=NN3C(=O)CCCC(=O)O)cc2c1 (configuration not stated)	/	-22%	22µM*	?	-17%	18%

High-throughput results as filed in PubChem.
